Source: ChEMBL document CHEMBL1961873, “Compounds: GSK PKIS; Assays: Nanosyn kinase panel” (2012)

Columns and labels:
[1] = target: T1, 3-phosphoinositide-dependent protein kinase 1 (Homo sapiens) (UniProt O15530); conditions: at 0.1 µM;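 further: values are mean inhibition of PDK1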
T1 sequence (whole entry): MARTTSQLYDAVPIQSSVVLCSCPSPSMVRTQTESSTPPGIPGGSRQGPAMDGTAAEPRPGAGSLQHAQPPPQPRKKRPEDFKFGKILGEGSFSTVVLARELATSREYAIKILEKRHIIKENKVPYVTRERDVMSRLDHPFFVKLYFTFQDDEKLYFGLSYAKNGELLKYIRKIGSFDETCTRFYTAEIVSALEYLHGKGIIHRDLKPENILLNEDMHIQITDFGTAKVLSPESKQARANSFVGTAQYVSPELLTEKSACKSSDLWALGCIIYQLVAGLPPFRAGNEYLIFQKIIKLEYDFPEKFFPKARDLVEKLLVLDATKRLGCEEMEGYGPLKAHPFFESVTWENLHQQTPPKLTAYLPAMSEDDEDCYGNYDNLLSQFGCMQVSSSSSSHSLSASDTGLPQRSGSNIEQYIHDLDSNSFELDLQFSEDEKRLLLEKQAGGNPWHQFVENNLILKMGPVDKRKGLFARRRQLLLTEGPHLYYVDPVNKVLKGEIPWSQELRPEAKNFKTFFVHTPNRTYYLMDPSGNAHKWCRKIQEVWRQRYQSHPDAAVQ

[2] = target: cAMP-dependent protein kinase catalytic subunit alpha (Homo sapiens) (UniProt P17612); conditions: at 0.1 µM
[3] = target: cAMP-dependent protein kinase catalytic subunit alpha (Homo sapiens) (UniProt P17612); conditions: at 1 µM
[4] = target: Protein kinase C alpha type (Homo sapiens) (UniProt P17252); conditions: at 0.1 µM
[5] = target: Protein kinase C alpha type (Homo sapiens) (UniProt P17252); conditions: at 1 µM
[6] = target: Protein kinase C beta type (Homo sapiens) (UniProt P05771); conditions: at 0.1 µM
Protein kinase C beta type (Homo sapiens), sequence (P05771 2-671 limits assumed): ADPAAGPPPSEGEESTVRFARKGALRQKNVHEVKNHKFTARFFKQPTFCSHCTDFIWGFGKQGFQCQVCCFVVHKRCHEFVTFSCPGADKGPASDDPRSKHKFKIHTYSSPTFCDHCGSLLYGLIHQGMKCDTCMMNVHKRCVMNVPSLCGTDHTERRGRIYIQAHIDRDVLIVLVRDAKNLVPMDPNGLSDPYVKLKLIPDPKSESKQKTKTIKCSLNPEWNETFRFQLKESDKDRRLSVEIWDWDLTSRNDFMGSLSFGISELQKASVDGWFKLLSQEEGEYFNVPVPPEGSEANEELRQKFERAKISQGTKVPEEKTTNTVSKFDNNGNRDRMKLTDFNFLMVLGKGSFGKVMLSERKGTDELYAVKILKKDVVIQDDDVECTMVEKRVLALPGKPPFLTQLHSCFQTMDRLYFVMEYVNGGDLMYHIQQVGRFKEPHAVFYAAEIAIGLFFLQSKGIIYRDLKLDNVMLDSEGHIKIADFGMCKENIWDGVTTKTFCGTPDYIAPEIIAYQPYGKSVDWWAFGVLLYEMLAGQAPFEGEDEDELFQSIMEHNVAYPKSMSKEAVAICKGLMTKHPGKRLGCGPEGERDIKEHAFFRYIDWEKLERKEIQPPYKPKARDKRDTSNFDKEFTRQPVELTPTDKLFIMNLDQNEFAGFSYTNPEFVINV

[7] = target: Protein kinase C beta type (Homo sapiens) (UniProt P05771); conditions: at 1 µM
[8] = target: Protein kinase C eta type (Homo sapiens) (UniProt P24723); conditions: at 0.1 µM
Protein kinase C eta type (Homo sapiens), sequence (P24723 whole entry): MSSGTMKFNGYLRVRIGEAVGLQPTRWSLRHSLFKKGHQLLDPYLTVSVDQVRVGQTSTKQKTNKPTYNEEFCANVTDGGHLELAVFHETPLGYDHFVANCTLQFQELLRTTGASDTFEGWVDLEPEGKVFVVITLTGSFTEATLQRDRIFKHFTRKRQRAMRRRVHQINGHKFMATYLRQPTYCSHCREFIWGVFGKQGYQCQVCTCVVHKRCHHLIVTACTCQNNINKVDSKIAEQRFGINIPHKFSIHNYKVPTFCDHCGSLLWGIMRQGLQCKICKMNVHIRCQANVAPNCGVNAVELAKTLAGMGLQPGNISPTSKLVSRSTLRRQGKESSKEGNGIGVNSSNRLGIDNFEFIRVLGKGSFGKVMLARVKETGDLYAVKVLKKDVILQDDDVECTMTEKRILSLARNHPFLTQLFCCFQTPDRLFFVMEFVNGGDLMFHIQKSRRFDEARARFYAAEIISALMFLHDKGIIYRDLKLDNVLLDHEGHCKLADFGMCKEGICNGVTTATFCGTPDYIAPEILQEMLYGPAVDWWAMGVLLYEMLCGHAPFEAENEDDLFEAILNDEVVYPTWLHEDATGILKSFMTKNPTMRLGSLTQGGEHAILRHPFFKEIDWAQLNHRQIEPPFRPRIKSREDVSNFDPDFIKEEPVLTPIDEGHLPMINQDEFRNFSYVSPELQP

[9] = target: Protein kinase C eta type (Homo sapiens) (UniProt P24723); conditions: at 1 µM
[10] = target: Protein kinase C gamma type (Homo sapiens) (UniProt P05129); conditions: at 0.1 µM
[11] = target: Protein kinase C gamma type (Homo sapiens) (UniProt P05129); conditions: at 1 µM
[12] = target: T2, Protein kinase C iota type (Homo sapiens) (UniProt P41743); conditions: at 0.1 µM
T2 sequence (whole entry): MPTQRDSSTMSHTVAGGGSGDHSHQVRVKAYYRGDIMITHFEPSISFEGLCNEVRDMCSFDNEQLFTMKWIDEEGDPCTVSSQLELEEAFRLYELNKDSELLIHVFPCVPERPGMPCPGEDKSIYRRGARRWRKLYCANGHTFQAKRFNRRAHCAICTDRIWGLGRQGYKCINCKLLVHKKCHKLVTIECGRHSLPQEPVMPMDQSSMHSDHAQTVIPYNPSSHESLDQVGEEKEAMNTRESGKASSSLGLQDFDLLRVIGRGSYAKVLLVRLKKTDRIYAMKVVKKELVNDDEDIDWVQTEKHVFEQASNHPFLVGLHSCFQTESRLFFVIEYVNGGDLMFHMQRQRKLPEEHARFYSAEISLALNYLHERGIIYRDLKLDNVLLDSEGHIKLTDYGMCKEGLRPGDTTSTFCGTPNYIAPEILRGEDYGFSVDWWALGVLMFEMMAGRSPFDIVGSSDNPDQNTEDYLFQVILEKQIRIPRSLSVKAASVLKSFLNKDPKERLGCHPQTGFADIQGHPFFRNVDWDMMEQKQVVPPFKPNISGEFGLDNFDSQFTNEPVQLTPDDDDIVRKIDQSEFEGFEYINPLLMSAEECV

[13] = target: T2, Protein kinase C iota type (Homo sapiens); conditions: at 1 µM
[14] = target: Protein kinase C theta type (Homo sapiens) (UniProt Q04759); conditions: at 0.1 µM
Protein kinase C theta type (Homo sapiens), sequence (Q04759 whole entry, looked up): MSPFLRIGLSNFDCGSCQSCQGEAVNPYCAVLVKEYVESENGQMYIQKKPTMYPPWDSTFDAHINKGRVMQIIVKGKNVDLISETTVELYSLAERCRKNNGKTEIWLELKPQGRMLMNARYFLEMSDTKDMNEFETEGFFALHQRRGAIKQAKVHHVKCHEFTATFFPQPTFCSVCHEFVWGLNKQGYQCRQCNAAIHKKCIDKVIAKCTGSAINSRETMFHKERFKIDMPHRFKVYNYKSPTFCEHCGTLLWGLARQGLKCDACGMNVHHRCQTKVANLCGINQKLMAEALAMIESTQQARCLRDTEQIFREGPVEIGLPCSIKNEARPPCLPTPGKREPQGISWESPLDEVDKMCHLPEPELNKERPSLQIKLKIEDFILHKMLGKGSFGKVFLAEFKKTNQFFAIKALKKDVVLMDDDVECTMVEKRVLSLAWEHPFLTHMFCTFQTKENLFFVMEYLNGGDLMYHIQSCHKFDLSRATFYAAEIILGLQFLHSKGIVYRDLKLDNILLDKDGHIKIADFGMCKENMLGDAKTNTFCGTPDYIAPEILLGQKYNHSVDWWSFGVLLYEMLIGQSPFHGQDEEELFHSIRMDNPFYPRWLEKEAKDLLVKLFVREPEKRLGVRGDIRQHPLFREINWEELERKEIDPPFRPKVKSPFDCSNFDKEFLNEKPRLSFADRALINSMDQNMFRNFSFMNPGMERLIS

[15] = target: Protein kinase C theta type (Homo sapiens) (UniProt Q04759); conditions: at 1 µM
[16] = target: Protein kinase C beta type (Homo sapiens) (UniProt P05771); conditions: at 0.1 µM; remark: listed apart in the source
[17] = target: Protein kinase C beta type (Homo sapiens) (UniProt P05771); conditions: at 1 µM; remark: listed apart in the source
[18] = target: T3, Serine/threonine-protein kinase D1 (Homo sapiens) (UniProt Q15139); conditions: at 0.1 µM
T3 sequence (whole entry): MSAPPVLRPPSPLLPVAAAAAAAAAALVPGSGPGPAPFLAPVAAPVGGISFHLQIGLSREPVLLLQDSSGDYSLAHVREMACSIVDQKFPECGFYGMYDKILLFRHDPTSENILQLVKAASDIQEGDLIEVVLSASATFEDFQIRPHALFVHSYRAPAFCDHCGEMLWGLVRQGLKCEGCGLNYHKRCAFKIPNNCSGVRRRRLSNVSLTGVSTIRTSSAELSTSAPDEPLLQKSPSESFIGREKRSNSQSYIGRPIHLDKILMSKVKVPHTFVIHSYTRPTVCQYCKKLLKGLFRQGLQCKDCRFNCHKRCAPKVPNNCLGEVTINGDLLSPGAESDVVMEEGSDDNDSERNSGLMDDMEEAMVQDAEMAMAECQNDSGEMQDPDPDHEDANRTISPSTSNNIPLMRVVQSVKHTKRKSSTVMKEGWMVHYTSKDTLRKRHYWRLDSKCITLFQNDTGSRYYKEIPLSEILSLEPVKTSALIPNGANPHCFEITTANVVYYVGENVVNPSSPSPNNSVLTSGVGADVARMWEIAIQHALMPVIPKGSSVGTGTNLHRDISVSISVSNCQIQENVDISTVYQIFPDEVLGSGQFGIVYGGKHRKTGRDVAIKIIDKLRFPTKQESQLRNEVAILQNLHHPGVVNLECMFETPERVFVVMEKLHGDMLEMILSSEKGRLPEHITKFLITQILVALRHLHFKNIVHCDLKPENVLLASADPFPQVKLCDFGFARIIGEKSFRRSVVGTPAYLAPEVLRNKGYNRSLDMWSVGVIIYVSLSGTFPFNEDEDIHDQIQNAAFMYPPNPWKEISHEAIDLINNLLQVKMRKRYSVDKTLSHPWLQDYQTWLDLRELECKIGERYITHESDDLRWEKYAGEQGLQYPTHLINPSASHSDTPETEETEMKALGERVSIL

[19] = target: T3, Serine/threonine-protein kinase D1 (Homo sapiens); conditions: at 1 µM
[20] = target: T4, Serine/threonine-protein kinase D2 (Homo sapiens) (UniProt Q9BZL6); conditions: at 0.1 µM;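 further: reported percent inhibition values are means, part of the GSK PKIS kinase panel screen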
T4 sequence (whole entry): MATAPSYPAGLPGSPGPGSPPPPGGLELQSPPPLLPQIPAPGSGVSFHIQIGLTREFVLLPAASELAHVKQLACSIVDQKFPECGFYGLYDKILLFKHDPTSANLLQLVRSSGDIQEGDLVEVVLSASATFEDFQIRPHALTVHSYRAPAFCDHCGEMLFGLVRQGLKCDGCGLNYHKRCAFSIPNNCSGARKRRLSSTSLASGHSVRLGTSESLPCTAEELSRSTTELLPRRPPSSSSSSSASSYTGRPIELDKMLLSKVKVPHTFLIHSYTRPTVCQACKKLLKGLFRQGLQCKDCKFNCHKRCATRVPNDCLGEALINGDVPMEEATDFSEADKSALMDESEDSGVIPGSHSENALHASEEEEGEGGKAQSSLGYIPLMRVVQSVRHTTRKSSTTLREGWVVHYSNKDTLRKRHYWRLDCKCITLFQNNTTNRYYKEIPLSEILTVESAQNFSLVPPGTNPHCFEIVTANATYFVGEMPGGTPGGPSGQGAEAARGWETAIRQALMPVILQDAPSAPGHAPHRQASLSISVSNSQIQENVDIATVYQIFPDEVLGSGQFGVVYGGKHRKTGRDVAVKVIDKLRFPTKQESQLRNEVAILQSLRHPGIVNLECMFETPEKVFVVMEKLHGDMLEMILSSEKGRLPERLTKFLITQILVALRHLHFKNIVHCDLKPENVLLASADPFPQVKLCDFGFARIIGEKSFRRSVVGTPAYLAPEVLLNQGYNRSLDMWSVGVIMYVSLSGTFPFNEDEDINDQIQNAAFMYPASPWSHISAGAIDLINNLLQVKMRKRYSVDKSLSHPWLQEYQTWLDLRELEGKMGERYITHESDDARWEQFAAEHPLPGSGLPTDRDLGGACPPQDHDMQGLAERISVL

Row | SMILES | inhibition [1] [%] | inhibition [2] [%] | inhibition [3] [%] | inhibition [4] [%] | inhibition [5] [%] | inhibition [6] [%] | inhibition [7] [%] | inhibition [8] [%] | inhibition [9] [%] | inhibition [10] [%] | inhibition [11] [%] | inhibition [12] [%] | inhibition [13] [%] | inhibition [14] [%] | inhibition [15] [%] | inhibition [16] [%] | inhibition [17] [%] | inhibition [18] [%] | inhibition [19] [%] | inhibition [20] [%]
1 | Fc1ccc(-c2ncn(C3CCNCC3)c2-c2ccnc(Oc3ccc4c(c3)OCO4)n2)cc1 | -1.49 | 6.76 | 37.9 | 1.59 | 3.68 | 1.12 | 8.79 | 7.87 | 4.75 | 0.91 | 6.16 | 4.45 | 4.29 | 3.38 | 3.39 | 1.38 | 5.69 | 4.85 | 12.4 | 5.35
2 | CS(=O)(=O)CCNCc1ccc(-c2ccc3ncnc(Nc4ccc(OCc5ccccc5)c(Br)c4)c3c2)o1 | 2.06 | -1.58 | -1.94 | -3.83 | -2.95 | 0.95 | -0.59 | 5.37 | 5.42 | 0.5 | -0.13 | 2.91 | 2.72 | 2.31 | 2.41 | 0.97 | 1.27 | 0.19 | -0.25 | 0.64
3 | N#Cc1ccc(Oc2nccc(-c3c(-c4ccc(F)cc4)ncn3C3CCNCC3)n2)cc1 | 8.47 | 2.63 | 5.75 | 0.69 | 2.61 | 1.45 | 2.93 | 6.05 | 5.43 | 1.87 | 4.11 | 2.09 | 2.63 | 2.28 | 3.89 | 0.99 | 3.08 | 5.51 | 8.1 | 4.63
4 | c1ccc(-c2n[nH]cc2-c2ccnc(-c3ccc(OCCN4CCOCC4)cc3)c2)nc1 | 1.56 | 7.85 | 3.77 | 2.22 | 1.97 | 5.36 | 3.85 | -2.82 | -2.18 | 3.17 | 4 | 3.68 | 4.56 | 0.5 | -0.12 | 3.96 | 3.92 | 10.3 | 66.3 | 16.2
5 | COc1ccc(-c2ccc3c(NC(=O)C4CC4)n[nH]c3n2)cc1 | -1.04 | 1.31 | 1.22 | -0.95 | -0.98 | -0.58 | 1.54 | 1.15 | 1.68 | 0.57 | 2.95 | 0.3 | -0.23 | 1.39 | 2.97 | 0.8 | 0.48 | 2.32 | 1.39 | 1.92
6 | O=C1NC(=O)C(c2cccc(Cl)c2)=C1Nc1ccc(Cl)c(C(=O)O)c1 | 1.28 | 2.1 | 1.05 | 0.36 | 0.21 | 0.61 | 1.11 | 3.84 | 8.96 | 4.02 | 4.28 | 0.11 | 0.87 | 1.72 | 3.51 | 1 | 1.2 | 2.5 | 3.42 | 3.1
7 | Fc1ccc(-c2nc3n(c2-c2ccncc2)CCS3)cc1 | 1.88 | -0.98 | 0.45 | -2.53 | -1.43 | 0.64 | 9.28 | 4.25 | 4.84 | 2.76 | 0.85 | 2.39 | 2.4 | 1.87 | 1.91 | 1.53 | 4.27 | 0.84 | 4.16 | 2.09
